Rab7 wt GTP bind – modulators of GTP binding to dog Rab7 wildtype GTPase. GTP binding activity (percent of control), % at 10 µM. actives 0.055% (n = 190,000). GST-Rab7 beads, fluorescent GTP binding, flow cytometry; actives lie on both sides; untreated = 100%, excess cold GTP = 0%;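 active means fluorescent GTP binding to Rab7 beads changed by at least 20 points from the 100% baseline, either direction, mostly lower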;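 further: median green fluorescence of bound Bodipy-FL-GTP per Rab7 bead population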
Rac1 wt modul – modulators of human Rac1 wildtype GTP binding | GST-Rac1 beads, fluorescent GTP binding, flow cytometry; actives lie on both sides; 0 = cold GTP competed, 100 = untreated | GTP binding activity (% of control), % at 10 µM | actives 0.27% (n = 190,000);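 active means GTP binding activity at least 20 points away from the 100% control level, either lower or higher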
HRas wt GTP – changes GTP binding to wildtype human HRas | actives 0.14% (n = 190,000) | GTP binding activity, % at 10 µM | GST-Ras wt beads, Bodipy-FL-GTP binding, flow cytometry; actives lie on both sides;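 active means GTP binding activity at least 20% away from the 100% baseline, either lowered as inhibitor or raised as activator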
Target sequence (P01112 whole entry, looked up): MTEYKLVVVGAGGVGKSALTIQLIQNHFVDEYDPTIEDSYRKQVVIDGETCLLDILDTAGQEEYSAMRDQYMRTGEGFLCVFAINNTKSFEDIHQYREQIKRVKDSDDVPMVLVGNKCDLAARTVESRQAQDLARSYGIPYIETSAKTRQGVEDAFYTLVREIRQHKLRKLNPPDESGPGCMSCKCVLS
Cdc42 wt GTP – modulators (inhibitors or activators) of GTP binding to human Cdc42 wildtype; actives 0.2% (n = 190,000); percent activity (GTP binding), % at 10 µM; AID 761; GST-Cdc42 beads, Bodipy-GTP binding, flow cytometry; actives lie on both sides;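 active means percent activity GTP binding at least 20 points away from the 100% baseline, either down as inhibitor or up as activator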;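 further: median bead fluorescence of bound Bodipy-FL-GTP at 100 nM; below 100% means less GTP binding so inhibitor and above means activator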
Target sequence (P60953 whole entry, looked up): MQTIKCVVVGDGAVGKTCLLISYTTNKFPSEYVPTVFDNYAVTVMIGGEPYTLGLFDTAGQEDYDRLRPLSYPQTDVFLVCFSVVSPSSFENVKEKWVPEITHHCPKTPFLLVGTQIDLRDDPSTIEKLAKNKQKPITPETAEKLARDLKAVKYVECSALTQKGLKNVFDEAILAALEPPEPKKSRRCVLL
Rac1 act GTP bind – modulators of GTP binding to human Rac1 activated mutant. percent activity (GTP binding), % at 10 µM. AID 764. actives 0.11% (n = 190,000). GST-Rac1 activated beads, fluorescent GTP binding, flow cytometry; actives lie on both sides; 100% means binding = to untreated wells;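 active means GTP binding at least 20 percentage points away from the 100% baseline, in either direction, so actives lie on both sides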
Rab2A wt mod – changes GTP binding to wildtype dog Rab2A, up or down | P61105 | GST-Rab2 wt beads, Bodipy-GTP binding, flow cytometry | GTP binding activity, % at 10 µM | actives 0.19% (n = 190,000);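 active means GTP binding activity at least 20 points away from 100%, either lowered or raised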
Hits are given with their value; – = inactive; ? = inconclusive; [ ] = remark or other dose. This is a sample that favours compounds with a hit; in the whole collection about 0.38% have one here.

SMILES	Rab7 wt GTP bind	Rac1 wt modul	HRas wt GTP	Cdc42 wt GTP	Rac1 act GTP bind	Rab2A wt mod
CS(=O)(=O)N1CCCC(C(=O)Nc2ccc3c(c2)OCCO3)C1 (stereo unspecified)	–	–	–	–	–	–
Brc1ccc(CNc2cc3c(cc2Br)OCCO3)cc1	–	–	–	–	–	–
Cc1ccc2nc(CSc3nc(C)cc(C)c3C#N)[nH]c2c1	–	122.0[activator]	–	–	–	–
CS(=O)(=O)N(CC(=O)N1CCC(C(N)=O)CC1)c1cc(C(F)(F)F)ccc1Cl	–	–	–	–	–	–
CCOc1cc(C2c3c(-c4ccccc4)n[nH]c3C(=O)N2c2ccc(C(=O)O)cc2)ccc1O (stereo unspecified)	–	59	–	79	74	79
CC(C)c1ccc(NC(=O)COc2ccc(F)cc2C(=O)c2cnn(-c3ccccc3)c2)cc1	–	–	–	–	–	–
COc1cc(/C=C/c2ccc3cccc([N+](=O)[O-])c3n2)ccc1OCC(=O)O	–	–	72	70	–	69
OCCNc1ncnc2c1sc1nc(N3CCOCC3)c3c(c12)CCC3	–	–	–	–	–	–
O=c1cc(CN2CC(O)Cc3ccc4ccccc4c32)nc2sccn12 (stereo unspecified)	–	–	–	–	–	–
COc1cc2c(cc1OC)-c1cc(NCc3ccccn3)nc(=O)n1CC2	–	–	79	79	–	–
COc1ccc(NC(=O)CSc2ccc3nnc(-c4cccnc4)n3n2)c(OC)c1	–	79	–	–	–	–
O=C(CCc1ccc(S(=O)(=O)NCCc2ccccc2)cc1)Nc1ccc2c(c1)OCO2	24	33	39	35	35	34
O=C(Nc1cccc(Cl)c1)N1CCN(c2ncccn2)CC1	–	125.0[activator]	–	–	–	–
CCO[C@@H]1OC(C(=O)N2CCN(Cc3ccccc3)CC2)=C[C@H](c2coc3ccccc3c2=O)[C@H]1CCCO	–	–	–	–	–	–
Cc1nc2nc(SCC(=O)O)nn2c(C)c1Cc1ccccc1Cl	–	–	–	–	–	78.0
COc1ccccc1NC(=S)N(CCCN1CCOCC1)Cc1cccs1	–	–	–	–	–	–
CCc1ccc(NS(=O)(=O)c2ccc3[nH]cc(C(=O)N4CCc5ccccc54)c(=O)c3c2)cc1	–	–	–	70.0	–	–
O=C(CSc1ccc2nnc(-c3cccs3)n2n1)N1CCCC1	–	73	–	–	–	–
CCOC(=O)COc1ccc(C(=O)CC)cc1OC	–	–	–	–	–	–
CN1CCc2nc3ccc(Cl)cc3c(-c3ccccc3Cl)c2C1	–	–	–	79.0	–	–
COc1cc(/C=N/Nc2nn3cnnc3c3ccccc23)ccc1O	–	75	62	58	?	72
COCCN(Cc1nc(C2(c3ccc(C)cc3)CCCC2)no1)C(C)C	–	–	–	–	–	–
O=C(/C=C/Nc1ccc(Oc2ccccc2)cc1)c1ccco1	–	–	–	–	–	–
O=C(OCCN1CCCCC1)c1cc2ccccc2o1	–	123[activator]	–	–	–	–
COc1cc2[nH]c(=O)n(CCC(=O)NCCC(C)C)c(=O)c2cc1OC	–	–	–	–	–	–
CCOc1ccccc1NC(=O)CSc1ccc2nnc(-c3cccnc3)n2n1	–	58	69	65	76	64
O=C(NC1CCCC1)C1C2C=CC(C2)C1C(=O)N1CCOCC1 (stereo unspecified)	–	–	–	–	–	–
CCOc1cc(/C=N/Nc2nncc(-c3ccccc3)n2)ccc1O	–	74.0	–	–	–	–
COc1ccc(CNC(=O)c2ccccc2C(=O)O)cc1	–	–	–	–	–	–
ClCC1NCC(c2ccccc2Cl)c2c1[nH]c1ccccc21 (stereo unspecified)	–	–	–	–	–	–
